Experiment [1] can be described thus: A CellTox Green Cytotoxicity Assay to monitor cytotoxicity in HepG2 cells - 16 hour (AID 1224876). Also: nearly all actives have a fitted effect of over 45% in size. Also: potency is read from the fitted curve at half-maximal effect. Summed up:
(§1)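 Cytotoxicity was tracked as dead-cell DNA fluorescence in HepG2 cells treated with test compounds at 37 C; each time-point value comes from one kinetic series spanning 0, 8, 16, 24, 32 and 40 h.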

Experiment [2] can be described thus: qHTS RealTime-Glo MT Cell Viability Assay in HepG2 cells - 32 hour (AID 1224877). Also: nearly all actives have a fitted effect of over 55% in size. Summed up: (§2)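 Tox21 10K library screened in qHTS format on HepG2 cells carrying RealTime-Glo reagents. Compounds were added after a 5 h preincubation, and the luminescent signal from continuous culture was measured repeatedly during 40 h treatment.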
(In general: Quantitative high-throughput screening tests each substance at several concentrations.)

Experiment [3] is described as follows: A CellTox Green Cytotoxicity Assay to monitor cytotoxicity in HepG2 cells - 24 hour (AID 1224878). Also: nearly all actives have a fitted effect of over 45% in size. Also: potency is read from the fitted curve at half-maximal effect. In a few lines:
as §1

A short description of experiment [4]: A CellTox Green Cytotoxicity Assay to monitor cytotoxicity in HepG2 cells - 40 hour (AID 1224879). Also: nearly all actives have a fitted effect of over 40% in size. Also: potency is read from the fitted curve at half-maximal effect. Summed up: as §1
Experiment [5] is described as follows: A CellTox Green Cytotoxicity Assay to monitor cytotoxicity in HEK293 cells - 32 hour (AID 1224881). Also: nearly all actives have a fitted effect of over 40% in size. Summed up:
(§3)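 Real-time, in one plate: 600 HEK293 cells/well with dead-cell DNA dye, pinned compound after 5 h, 37 C incubation over 40 h; viable cells give no appreciable fluorescence.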

A short description of experiment [6]: A CellTox Green Cytotoxicity Assay to monitor cytotoxicity in HepG2 cells - 32 hour (AID 1224883). Also: nearly all actives have a fitted effect of over 50% in size. Also: potency is read from the fitted curve at half-maximal effect. Summed up:
as §1

A short description of experiment [7]: A CellTox Green Cytotoxicity Assay to monitor cytotoxicity in HEK293 cells - 8 hour (AID 1224884). Also: nearly all actives have a fitted effect of over 35% in size. In a few lines: as §3
Experiment [8] can be described thus: qHTS RealTime-Glo MT Cell Viability Assay in HepG2 cells - 16 hour (AID 1224885). Also: nearly all actives have a fitted effect of over 50% in size. In a few lines: as §2
The nature of experiment [9]: qHTS RealTime-Glo MT Cell Viability Assay in HEK293 cells - 8 hour (AID 1224887). Also: nearly all actives have a fitted effect of over 50% in size. Also: potency is read from the fitted curve at half-maximal effect. Summed up:
(§4)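 Kinetic, non-lysing viability readout. Seed HEK293 (600/well) with reagent, incubate 5 h at 37 C/5% CO2, pin 23 nL compound in DMSO, incubate at 37 C, read luminescence at 0, 8, 16, 24, 32, 40 h.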

The nature of experiment [10]: A CellTox Green Cytotoxicity Assay to monitor cytotoxicity in HEK293 cells - 16 hour (AID 1224888). Also: nearly all actives have a fitted effect of over 35% in size. In a few lines: as §3
Experiment [11] is described as follows: qHTS RealTime-Glo MT Cell Viability Assay in HepG2 cells - 0 hour (AID 1224889). Also: nearly all actives have a fitted effect of over 50% in size. Summed up: as §2
The nature of experiment [12]: A CellTox Green Cytotoxicity Assay to monitor cytotoxicity in HepG2 cells - 8 hour (AID 1224890). Also: nearly all actives have a fitted effect of over 45% in size. Also: potency is read from the fitted curve at half-maximal effect. In a few lines:
as §1

The nature of experiment [13]: qHTS assay to identify small molecule antagonists of the androgen receptor (AR) signaling pathway using the MDA cell line in the presence of 0.5 nM R1881 - cell viability counter screen (AID 1259242). Also: nearly all actives have a fitted effect of over 45% in size. Summed up: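 Cells seeded at 3,000/well and allowed 5 hr at 37C, 0% CO2 before compound transfer and R1881 (0.5 nM final) addition; 16 hr later, live-cell protease fluorescence indicated cytotoxicity.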

Experiment [14] is described as follows: qHTS assay to identify small molecule phospholipidosis (PLD) inducers (AID 1259344; active = well fitted curve in the direction sought with a large enough effect; an effect the other way counts as inactive or inconclusive). In a few lines: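 Image-based: LipidTOX Red pit count/intensity per well and per cell; HepG2, 24 h compound at 37 C, PFA fixation, Hoechst counterstain.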
The nature of experiment [15]: A CellTox Green Cytotoxicity Assay to monitor cytotoxicity in HepG2 cells - 0 hour (AID 1224882). Also: nearly all actives have a fitted effect of over 35% in size. Summed up: as §1
A short description of experiment [16]: qHTS assay to identify small molecule antagonists of the estrogen receptor alpha (ER-alpha) signaling pathway using the BG1 cell line in the presence of 0.1 nM 17-beta-estradiol - cell viability counter screen (AID 1259241). Also: nearly all actives have a fitted effect of over 40% in size. In a few lines: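 VM7Luc4E2, 4,000 cells/well, phenol red-free medium + 10% charcoal-stripped FBS; 24 hr plating; cpd + 0.1 nM E2 final, 22 hr 37C/5% CO2; CellTiter-Fluor 30 min, fluorescence.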

In experiment [17] the target is Androgen receptor (Homo sapiens) (UniProt P10275). In words: qHTS assay to identify small molecule antagonists of the androgen receptor (AR) signaling pathway using the MDA cell line in the presence of 0.5 nM R1881 (AID 1259243). Also: nearly all actives have a fitted effect of over 50% in size. In a few lines: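 Luminescence from an AR/GR-responsive MMTV-luciferase construct in MDA-kb2 breast carcinoma cells, read 30 min after ONE-Glo, following 16 hr co-treatment with compounds and 0.5 nM R1881.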

For experiment [18], the target named is Estrogen receptor (Homo sapiens) (UniProt P03372). Description: qHTS assay to identify small molecule antagonists of the estrogen receptor alpha (ER-alpha) signaling pathway using the BG1 cell line in the presence of 0.1 nM 17-beta-estradiol (AID 1259244). Also: nearly all actives have a fitted effect of over 50% in size. Summed up:
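Luciferase signal from VM7Luc4E2 ERE-reporter cells, co-dosed with test compound and 0.1 nM final 17beta-estradiol for 22 h, read with ONE-Glo.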

A short description of experiment [19]: qHTS RealTime-Glo MT Cell Viability Assay in HEK293 cells - 0 hour (AID 1224880). In a few lines:
as §4

Experiment [20] can be described thus: qHTS RealTime-Glo MT Cell Viability Assay in HEK293 cells - 24 hour (AID 1224886). Also: nearly all actives have a fitted effect of over 50% in size. Also: potency is read from the fitted curve at half-maximal effect. In a few lines: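 Luminescence generated by NanoLuc from substrate produced by living HEK293 cells served as the viability signal. Each value reflects the reading at its stated time point during continuous 40 h compound exposure at 37 C.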

Unmarked numbers belong to inactive results. Results filed as inconclusive are left out. Active and inactive are the calls of the source. Unless noted, calls follow the shape of the dose curve; as a rule, active = well fitted curve in the direction sought with a large enough effect in the repeat runs; inconclusive = weak or mixed curves; inactive = no such curve, though single readings can be large; an effect the other way counts as inactive or inconclusive.

Estrogen receptor (Homo sapiens), sequence (P03372 whole entry, looked up): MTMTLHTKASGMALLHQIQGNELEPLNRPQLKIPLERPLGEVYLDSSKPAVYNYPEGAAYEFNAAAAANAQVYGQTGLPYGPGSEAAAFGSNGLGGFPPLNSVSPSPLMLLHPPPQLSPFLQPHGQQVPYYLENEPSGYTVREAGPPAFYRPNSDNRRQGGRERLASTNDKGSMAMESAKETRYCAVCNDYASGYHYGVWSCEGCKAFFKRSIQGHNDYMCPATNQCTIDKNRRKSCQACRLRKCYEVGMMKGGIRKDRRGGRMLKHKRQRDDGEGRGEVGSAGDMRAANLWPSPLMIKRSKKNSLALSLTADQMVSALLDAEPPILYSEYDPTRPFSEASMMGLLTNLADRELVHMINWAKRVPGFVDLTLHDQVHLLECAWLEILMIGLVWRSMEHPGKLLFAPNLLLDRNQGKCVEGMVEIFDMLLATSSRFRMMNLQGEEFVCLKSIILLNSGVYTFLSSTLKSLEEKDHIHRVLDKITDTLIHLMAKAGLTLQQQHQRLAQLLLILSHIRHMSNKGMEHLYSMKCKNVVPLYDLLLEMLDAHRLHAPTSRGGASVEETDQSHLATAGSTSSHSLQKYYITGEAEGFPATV
Androgen receptor (Homo sapiens), sequence (P10275 whole entry, looked up): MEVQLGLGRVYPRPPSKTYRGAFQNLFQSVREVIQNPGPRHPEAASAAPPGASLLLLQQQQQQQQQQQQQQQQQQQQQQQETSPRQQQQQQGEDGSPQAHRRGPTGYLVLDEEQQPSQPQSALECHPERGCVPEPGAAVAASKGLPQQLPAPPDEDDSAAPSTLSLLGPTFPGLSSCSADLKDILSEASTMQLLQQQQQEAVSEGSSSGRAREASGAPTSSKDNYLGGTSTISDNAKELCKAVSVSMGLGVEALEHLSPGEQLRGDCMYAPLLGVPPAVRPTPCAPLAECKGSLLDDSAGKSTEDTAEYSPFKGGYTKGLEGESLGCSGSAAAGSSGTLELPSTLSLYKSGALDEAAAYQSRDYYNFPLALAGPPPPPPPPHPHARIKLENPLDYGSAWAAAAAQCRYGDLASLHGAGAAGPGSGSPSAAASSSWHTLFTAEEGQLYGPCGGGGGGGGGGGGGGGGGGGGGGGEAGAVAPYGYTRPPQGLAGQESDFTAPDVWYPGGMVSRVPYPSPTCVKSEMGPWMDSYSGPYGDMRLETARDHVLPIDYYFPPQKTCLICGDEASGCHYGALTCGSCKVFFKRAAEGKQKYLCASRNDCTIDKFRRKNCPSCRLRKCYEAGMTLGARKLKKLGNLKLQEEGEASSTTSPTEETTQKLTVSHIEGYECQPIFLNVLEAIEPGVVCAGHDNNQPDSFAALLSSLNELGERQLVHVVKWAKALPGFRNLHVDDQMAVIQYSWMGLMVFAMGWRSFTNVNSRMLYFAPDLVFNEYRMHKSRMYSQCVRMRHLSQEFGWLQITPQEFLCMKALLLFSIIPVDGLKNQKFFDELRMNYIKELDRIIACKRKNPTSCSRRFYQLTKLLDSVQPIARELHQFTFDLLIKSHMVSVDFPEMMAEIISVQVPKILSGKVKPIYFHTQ

In the case of `CCCCCCCCCCCCCCCC(=O)NCCO`, the Potency in [1] is 8.49 µM (active); in [3], 8.49 µM (active); in experiment [4] it was 8.49 µM (active); in experiment [6] it was 9.52 µM (active); in [12] it was 6.01 µM (active). In addition, the compound was classed as inactive in [2], in experiment [8] and in experiment [14]. For the same compound, the Potency result in [5], in [7], in [9], in [10], in experiment [11] and in experiment [13] was “inactive” each time.

As to `CC(=O)OC(C(=O)c1ccccc1)c1ccccc1` (stereo unspecified), the Potency result in experiment [1], in experiment [3], in [4], in experiment [5], in [15] and in experiment [6] was “inactive” in each case. Also, the Potency result in experiment [7], in experiment [10], in [11], in [12], in [16] and in experiment [18] was “inactive” throughout. Moreover, the outcome in experiment [2], in experiment [8] and in experiment [17] was inactive.

Turning to `CCNC(=O)NCCCOc1cccc(CN2CCCCC2)c1`, the compound was classed as inactive in experiment [2], in [19], in experiment [8] and in experiment [14]. Also, the Potency in experiment [4] was 26.8 µM (active). In addition, the Potency entry in [5], in experiment [15], in [7], in [20], in experiment [9] and in experiment [10] was “inactive” in each case. The Potency result in experiment [11], in experiment [12], in experiment [16] and in experiment [18] was “inactive” in each case.

`O=C(O)/C=C/c1ccccc1`: the Potency entry in experiment [1], in [3], in experiment [4], in experiment [5], in [15] and in experiment [6] was “inactive” each time. In addition, the Potency result in [7], in experiment [20], in experiment [9], in experiment [10], in [11] and in experiment [16] was “inactive” throughout. Besides, the Potency result in [13] and in experiment [18] was “inactive” in each case. For the same compound, the compound was classed as inactive in [2], in experiment [8] and in experiment [14].

With `COCC(=O)Nc1c(I)c(C(=O)NCC(O)CO)c(I)c(C(=O)N(C)CC(O)CO)c1I` (stereo unspecified), the Potency entry in experiment [1], in [3], in experiment [4], in experiment [5], in experiment [15] and in experiment [6] was “inactive” each time. The Potency result in [7], in experiment [10], in experiment [11], in experiment [12], in experiment [16] and in experiment [18] was “inactive” in each case. Besides, the call in [2], in experiment [8], in experiment [17] and in experiment [14] was inactive.

As for `CNC(=O)C(c1ccccc1)c1ccccc1`, the outcome in experiment [2], in experiment [19] and in experiment [8] was inactive. The Potency result in [5], in [15], in experiment [7], in experiment [20], in [9] and in experiment [10] was “inactive” each time. For the same compound, the Potency entry in [11], in [16], in experiment [13] and in [18] was “inactive” each time.

Regarding `CC(=O)OCC(=O)[C@@]1(O)[C@H](OC(C)=O)C[C@H]2[C@@H]3CCC4=CC(=O)C=C[C@]4(C)[C@@]3(F)[C@@H](O)C[C@@]21C`, the Potency entry in experiment [1], in experiment [3], in experiment [4], in experiment [5], in experiment [15] and in experiment [6] was “inactive” each time. Further, the Potency entry in experiment [7], in [20], in experiment [9], in [10], in experiment [12] and in [16] was “inactive” throughout. Besides, the Potency entry in experiment [13] is “inactive”. Besides, the call in experiment [2], in [8] and in experiment [14] was inactive.

As to `CCCCOC(=O)[C@@H](C)Oc1ccc(Oc2ccc(C(F)(F)F)cn2)cc1`, the Potency result in experiment [1], in [3], in [4], in experiment [5], in experiment [15] and in [6] was “inactive” throughout. The Potency result in experiment [7], in experiment [10], in experiment [11], in experiment [13] and in experiment [18] was “inactive” throughout. Also, the result in experiment [2] and in experiment [8] was inactive. In addition, the Potency in [20] is 31.1 µM (active); in [9], 24.7 µM (active).

For the compound `CCCCCN(CCCOC)C(=O)C(CCC(=O)O)NC(=O)c1ccc(Cl)c(Cl)c1` (stereo unspecified), the outcome in experiment [2] and in [8] was inactive. In addition, the Potency entry in experiment [5], in experiment [7], in experiment [20], in experiment [9], in [10] and in [11] was “inactive” each time. The Potency entry in [16], in [13] and in [18] was “inactive” each time.

Take `CCCO`: the Potency result in experiment [1], in experiment [5], in [15], in experiment [7], in experiment [20] and in experiment [9] was “inactive” throughout. The Potency entry in experiment [10], in experiment [11], in [16], in experiment [13] and in [18] was “inactive” throughout. For the same compound, the compound was classed as inactive in [2], in [19] and in experiment [8].

The record behind these values is PubChem BioAssay (Tox21).
